Measurements reported in ChEMBL document CHEMBL1961873, “Compounds: GSK PKIS; Assays: Nanosyn kinase panel” (2012).

Columns and labels:
[1] = target: Sphingosine kinase 1 (Homo sapiens) (UniProt Q9NYA1); details: at 1 µM;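 further: mean SPHK1 inhibition value reported from the GSK PKIS kinase panel screen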
[2] = target: T1, Sphingosine kinase 2 (Homo sapiens) (UniProt Q9NRA0); details: at 0.1 µM
T1 sequence (whole entry): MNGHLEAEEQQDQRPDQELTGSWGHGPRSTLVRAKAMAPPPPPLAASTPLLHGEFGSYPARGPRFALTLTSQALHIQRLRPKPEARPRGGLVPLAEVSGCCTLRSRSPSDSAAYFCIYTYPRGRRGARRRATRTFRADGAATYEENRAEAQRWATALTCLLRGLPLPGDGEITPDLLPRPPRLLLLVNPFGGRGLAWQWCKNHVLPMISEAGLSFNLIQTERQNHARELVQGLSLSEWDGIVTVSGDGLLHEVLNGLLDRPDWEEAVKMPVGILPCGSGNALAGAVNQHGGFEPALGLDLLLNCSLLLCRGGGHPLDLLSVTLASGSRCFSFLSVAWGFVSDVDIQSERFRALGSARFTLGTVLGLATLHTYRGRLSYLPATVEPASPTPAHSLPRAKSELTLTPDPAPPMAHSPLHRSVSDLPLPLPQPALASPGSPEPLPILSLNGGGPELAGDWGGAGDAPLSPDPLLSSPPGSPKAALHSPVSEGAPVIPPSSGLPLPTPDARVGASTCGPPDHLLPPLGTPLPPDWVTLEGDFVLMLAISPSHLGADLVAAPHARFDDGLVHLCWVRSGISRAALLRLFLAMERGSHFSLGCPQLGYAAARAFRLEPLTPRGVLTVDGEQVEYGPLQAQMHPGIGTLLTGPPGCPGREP

[3] = target: T1, Sphingosine kinase 2 (Homo sapiens); details: at 1 µM
[4] = target: Casein kinase II subunit alpha (Homo sapiens) (UniProt P68400); details: at 0.1 µM
[5] = target: Casein kinase II subunit alpha (Homo sapiens) (UniProt P68400); details: at 1 µM
[6] = target: T2, Inhibitor of nuclear factor kappa-B kinase subunit alpha (Homo sapiens) (UniProt O15111); details: at 0.1 µM
T2 sequence (whole entry): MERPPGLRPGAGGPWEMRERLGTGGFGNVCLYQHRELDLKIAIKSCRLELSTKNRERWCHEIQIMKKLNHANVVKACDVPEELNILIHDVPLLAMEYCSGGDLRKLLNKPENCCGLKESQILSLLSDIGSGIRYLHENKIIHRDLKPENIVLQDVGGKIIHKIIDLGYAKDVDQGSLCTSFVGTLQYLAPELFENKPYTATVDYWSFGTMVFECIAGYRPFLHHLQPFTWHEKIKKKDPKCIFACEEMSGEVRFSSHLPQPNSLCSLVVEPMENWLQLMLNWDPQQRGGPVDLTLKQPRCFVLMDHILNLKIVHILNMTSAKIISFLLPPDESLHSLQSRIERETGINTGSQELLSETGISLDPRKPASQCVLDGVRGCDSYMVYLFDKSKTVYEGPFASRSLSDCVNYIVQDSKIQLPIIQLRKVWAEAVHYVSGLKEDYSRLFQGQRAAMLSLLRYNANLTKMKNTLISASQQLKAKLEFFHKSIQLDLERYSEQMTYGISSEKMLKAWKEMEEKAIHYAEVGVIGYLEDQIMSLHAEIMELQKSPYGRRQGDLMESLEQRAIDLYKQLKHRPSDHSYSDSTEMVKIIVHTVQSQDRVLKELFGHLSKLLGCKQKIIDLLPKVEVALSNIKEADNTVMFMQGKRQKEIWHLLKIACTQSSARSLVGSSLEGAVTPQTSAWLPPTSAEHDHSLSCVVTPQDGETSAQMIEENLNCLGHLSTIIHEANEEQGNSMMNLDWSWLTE

[7] = target: T2, Inhibitor of nuclear factor kappa-B kinase subunit alpha (Homo sapiens); details: at 1 µM
[8] = target: T3, Inhibitor of nuclear factor kappa-B kinase subunit beta (Homo sapiens) (UniProt O14920); details: at 0.1 µM
T3 sequence (whole entry): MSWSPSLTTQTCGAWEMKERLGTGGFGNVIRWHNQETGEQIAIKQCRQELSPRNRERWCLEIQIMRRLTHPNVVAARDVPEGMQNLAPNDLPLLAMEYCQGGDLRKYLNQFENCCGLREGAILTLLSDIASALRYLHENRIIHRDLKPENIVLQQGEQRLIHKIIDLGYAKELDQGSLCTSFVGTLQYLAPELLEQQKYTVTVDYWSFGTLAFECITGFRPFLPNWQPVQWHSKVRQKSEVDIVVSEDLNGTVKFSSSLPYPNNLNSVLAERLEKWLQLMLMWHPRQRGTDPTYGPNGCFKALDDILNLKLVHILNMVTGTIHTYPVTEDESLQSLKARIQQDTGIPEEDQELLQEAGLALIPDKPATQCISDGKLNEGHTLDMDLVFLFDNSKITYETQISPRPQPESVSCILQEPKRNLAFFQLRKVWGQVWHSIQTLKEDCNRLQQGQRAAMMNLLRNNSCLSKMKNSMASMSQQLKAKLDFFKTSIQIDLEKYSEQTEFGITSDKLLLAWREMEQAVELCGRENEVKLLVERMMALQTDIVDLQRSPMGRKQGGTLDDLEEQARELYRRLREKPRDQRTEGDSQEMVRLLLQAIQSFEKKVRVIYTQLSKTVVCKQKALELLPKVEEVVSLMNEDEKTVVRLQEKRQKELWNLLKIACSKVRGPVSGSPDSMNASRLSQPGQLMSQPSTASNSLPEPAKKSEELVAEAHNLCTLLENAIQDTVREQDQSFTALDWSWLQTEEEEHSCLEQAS

[9] = target: T3, Inhibitor of nuclear factor kappa-B kinase subunit beta (Homo sapiens); details: at 1 µM
[10] = target: T4, Inhibitor of nuclear factor kappa-B kinase subunit epsilon (Homo sapiens) (UniProt Q14164); details: at 0.1 µM
T4 sequence (whole entry): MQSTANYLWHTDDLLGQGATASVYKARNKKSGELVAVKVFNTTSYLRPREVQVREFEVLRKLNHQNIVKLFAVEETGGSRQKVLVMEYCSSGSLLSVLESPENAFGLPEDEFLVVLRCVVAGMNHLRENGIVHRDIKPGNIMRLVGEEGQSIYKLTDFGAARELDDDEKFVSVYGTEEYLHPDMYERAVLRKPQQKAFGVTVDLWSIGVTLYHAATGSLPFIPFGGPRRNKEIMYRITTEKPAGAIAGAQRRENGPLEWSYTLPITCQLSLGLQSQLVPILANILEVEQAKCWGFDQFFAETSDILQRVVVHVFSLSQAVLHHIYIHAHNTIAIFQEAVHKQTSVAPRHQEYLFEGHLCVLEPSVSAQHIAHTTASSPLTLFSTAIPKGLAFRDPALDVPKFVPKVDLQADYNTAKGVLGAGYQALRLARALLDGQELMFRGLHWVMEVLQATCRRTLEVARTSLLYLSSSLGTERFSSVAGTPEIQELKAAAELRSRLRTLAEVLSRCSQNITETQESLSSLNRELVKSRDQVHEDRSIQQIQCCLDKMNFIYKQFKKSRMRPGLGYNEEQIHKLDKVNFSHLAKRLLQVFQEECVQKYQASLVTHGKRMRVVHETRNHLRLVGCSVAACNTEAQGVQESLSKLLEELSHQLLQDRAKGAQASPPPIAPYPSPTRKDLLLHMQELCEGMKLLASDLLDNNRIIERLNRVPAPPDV

[11] = target: T4, Inhibitor of nuclear factor kappa-B kinase subunit epsilon (Homo sapiens); details: at 1 µM
[12] = target: T5, Serine/threonine-protein kinase Nek1 (Homo sapiens) (UniProt Q96PY6); details: at 0.1 µM
T5 sequence (whole entry): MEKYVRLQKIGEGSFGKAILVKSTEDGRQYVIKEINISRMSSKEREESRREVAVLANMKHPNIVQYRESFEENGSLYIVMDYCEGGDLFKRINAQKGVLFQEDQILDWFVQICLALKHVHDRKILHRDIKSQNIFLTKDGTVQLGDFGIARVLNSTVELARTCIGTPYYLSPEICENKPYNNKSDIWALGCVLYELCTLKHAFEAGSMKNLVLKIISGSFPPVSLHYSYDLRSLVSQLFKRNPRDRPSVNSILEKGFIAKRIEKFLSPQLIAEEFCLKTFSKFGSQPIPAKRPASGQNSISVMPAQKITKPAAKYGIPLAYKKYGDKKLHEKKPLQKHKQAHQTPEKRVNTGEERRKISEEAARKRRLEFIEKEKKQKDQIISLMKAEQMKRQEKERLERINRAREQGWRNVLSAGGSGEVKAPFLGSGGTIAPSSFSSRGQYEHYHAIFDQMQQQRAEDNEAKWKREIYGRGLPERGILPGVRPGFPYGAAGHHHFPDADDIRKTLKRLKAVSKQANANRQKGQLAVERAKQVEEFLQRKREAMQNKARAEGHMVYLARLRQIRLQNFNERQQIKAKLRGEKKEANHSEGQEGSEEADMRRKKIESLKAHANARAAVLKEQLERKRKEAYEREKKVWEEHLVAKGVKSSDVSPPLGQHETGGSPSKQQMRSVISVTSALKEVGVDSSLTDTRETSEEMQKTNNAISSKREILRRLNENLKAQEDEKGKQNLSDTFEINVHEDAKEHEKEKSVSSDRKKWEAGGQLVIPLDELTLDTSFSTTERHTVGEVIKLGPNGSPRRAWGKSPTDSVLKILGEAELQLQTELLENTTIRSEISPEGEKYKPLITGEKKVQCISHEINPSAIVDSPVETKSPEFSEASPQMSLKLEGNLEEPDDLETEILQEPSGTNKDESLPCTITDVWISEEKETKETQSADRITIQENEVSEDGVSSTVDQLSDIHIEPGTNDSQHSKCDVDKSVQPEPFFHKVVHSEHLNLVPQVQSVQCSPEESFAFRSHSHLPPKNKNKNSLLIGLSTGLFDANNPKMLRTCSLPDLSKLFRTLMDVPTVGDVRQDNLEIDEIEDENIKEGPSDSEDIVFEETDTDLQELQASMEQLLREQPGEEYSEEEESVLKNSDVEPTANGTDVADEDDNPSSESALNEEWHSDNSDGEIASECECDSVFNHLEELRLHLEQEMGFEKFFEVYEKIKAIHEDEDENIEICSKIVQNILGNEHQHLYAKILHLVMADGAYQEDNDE

[13] = target: T5, Serine/threonine-protein kinase Nek1 (Homo sapiens); details: at 1 µM
[14] = target: T6, Serine/threonine-protein kinase Nek2 (Homo sapiens) (UniProt P51955); details: at 0.1 µM
T6 sequence (whole entry): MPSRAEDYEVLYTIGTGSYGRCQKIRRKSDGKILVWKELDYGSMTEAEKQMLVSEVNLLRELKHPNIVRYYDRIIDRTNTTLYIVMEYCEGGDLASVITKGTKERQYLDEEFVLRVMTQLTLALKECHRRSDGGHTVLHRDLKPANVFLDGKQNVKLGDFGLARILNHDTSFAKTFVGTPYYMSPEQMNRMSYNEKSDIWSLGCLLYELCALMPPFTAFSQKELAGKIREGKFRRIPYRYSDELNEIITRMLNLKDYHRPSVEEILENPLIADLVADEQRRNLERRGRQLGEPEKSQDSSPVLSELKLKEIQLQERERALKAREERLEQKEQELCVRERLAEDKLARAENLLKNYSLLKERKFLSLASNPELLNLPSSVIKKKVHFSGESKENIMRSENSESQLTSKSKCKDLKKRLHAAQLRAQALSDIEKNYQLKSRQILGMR

[15] = target: T6, Serine/threonine-protein kinase Nek2 (Homo sapiens); details: at 1 µM
[16] = target: Serine/threonine-protein kinase Nek6 (Homo sapiens) (UniProt Q9HC98); details: at 0.1 µM
[17] = target: Serine/threonine-protein kinase Nek6 (Homo sapiens) (UniProt Q9HC98); details: at 1 µM
[18] = target: Serine/threonine-protein kinase Nek7 (Homo sapiens) (UniProt Q8TDX7); details: at 0.1 µM
[19] = target: Serine/threonine-protein kinase Nek7 (Homo sapiens) (UniProt Q8TDX7); details: at 1 µM
[20] = target: T7, Serine/threonine-protein kinase Nek9 (Homo sapiens) (UniProt Q8TD19); details: at 0.1 µM;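 further: reported value is the mean percent inhibition of NEK9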
T7 sequence (whole entry): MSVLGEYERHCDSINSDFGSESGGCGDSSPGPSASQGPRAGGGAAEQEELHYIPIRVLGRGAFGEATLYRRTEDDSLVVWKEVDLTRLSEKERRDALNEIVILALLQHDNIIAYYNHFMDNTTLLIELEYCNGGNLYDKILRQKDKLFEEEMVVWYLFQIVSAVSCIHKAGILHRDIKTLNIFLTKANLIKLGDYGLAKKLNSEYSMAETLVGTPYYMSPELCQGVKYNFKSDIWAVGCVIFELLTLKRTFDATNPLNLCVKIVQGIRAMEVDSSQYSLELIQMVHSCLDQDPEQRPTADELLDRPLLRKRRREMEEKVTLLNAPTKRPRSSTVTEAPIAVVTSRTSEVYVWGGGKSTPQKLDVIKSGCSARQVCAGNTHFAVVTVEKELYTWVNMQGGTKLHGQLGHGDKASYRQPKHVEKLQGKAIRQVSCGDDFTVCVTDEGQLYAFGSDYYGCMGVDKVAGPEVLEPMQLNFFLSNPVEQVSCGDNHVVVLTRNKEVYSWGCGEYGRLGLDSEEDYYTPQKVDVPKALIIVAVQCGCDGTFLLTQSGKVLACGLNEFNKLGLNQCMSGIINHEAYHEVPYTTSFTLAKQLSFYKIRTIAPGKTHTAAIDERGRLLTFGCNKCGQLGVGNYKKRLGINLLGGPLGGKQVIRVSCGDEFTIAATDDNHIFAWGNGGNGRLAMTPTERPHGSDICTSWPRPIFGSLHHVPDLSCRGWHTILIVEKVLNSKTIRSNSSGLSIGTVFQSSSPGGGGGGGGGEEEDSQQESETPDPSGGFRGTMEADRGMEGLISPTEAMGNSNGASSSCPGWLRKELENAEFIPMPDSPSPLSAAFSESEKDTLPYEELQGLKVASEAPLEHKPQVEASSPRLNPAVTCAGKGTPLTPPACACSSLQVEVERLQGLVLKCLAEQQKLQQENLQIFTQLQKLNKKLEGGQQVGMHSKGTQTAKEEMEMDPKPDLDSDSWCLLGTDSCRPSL

Sequence of Serine/threonine-protein kinase Nek7 (Homo sapiens) (Q8TDX7 whole entry, looked up): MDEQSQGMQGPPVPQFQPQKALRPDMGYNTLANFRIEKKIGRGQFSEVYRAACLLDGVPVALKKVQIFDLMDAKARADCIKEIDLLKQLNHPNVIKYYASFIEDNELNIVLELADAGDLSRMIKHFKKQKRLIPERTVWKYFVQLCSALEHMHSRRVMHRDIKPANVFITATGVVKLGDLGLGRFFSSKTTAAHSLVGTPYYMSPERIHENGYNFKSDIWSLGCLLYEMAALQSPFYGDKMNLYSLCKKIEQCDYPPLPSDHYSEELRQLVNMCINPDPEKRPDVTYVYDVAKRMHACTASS
Sequence of Serine/threonine-protein kinase Nek6 (Homo sapiens) (Q9HC98 whole entry): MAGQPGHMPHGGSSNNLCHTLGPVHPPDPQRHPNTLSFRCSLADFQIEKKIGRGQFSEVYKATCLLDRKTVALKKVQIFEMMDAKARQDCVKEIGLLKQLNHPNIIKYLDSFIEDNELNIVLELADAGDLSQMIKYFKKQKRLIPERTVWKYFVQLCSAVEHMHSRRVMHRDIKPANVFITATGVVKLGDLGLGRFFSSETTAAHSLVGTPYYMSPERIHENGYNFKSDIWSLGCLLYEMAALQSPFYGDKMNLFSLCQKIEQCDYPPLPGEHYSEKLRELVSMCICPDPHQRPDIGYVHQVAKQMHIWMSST
Sequence of Casein kinase II subunit alpha (Homo sapiens) (P68400 whole entry, looked up): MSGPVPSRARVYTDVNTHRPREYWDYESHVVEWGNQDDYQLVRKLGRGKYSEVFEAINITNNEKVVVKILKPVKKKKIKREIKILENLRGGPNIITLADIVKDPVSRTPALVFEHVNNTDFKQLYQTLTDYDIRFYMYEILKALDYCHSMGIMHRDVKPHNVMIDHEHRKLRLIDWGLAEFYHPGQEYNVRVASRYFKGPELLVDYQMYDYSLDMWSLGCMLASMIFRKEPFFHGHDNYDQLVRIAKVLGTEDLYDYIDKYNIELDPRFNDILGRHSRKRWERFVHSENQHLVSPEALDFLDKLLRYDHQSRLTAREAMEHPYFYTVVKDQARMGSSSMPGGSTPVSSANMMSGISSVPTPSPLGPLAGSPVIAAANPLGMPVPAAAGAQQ
Sequence of Sphingosine kinase 1 (Homo sapiens) (Q9NYA1 whole entry): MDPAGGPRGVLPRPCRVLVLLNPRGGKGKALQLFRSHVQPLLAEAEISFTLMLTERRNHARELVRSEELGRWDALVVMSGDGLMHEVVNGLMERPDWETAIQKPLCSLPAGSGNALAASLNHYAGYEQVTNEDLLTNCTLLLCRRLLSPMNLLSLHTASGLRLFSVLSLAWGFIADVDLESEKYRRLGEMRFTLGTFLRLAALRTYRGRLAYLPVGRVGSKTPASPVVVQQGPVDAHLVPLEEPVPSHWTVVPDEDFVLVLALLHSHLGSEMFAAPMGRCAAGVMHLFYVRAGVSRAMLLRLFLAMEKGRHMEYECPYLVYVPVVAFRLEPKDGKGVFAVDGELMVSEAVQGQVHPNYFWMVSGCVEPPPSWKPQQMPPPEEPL

COc1cc2ncn(-c3cc(OCc4ccccc4Cl)c(C(N)=O)s3)c2cc1OC
inhibition [1]: -2.81% | inhibition [2]: 5.21% | inhibition [3]: -4.96% | inhibition [4]: 2.2% | inhibition [5]: 9.54% | inhibition [6]: -1.84% | inhibition [7]: 5.14% | inhibition [8]: 1.96% | inhibition [9]: 1.01% | inhibition [10]: 0.65% | inhibition [11]: 2.71% | inhibition [12]: 3.45% | inhibition [13]: 15.5% | inhibition [14]: 3.49% | inhibition [15]: 37.3% | inhibition [16]: 1.95% | inhibition [17]: -3.5% | inhibition [18]: 4.31% | inhibition [19]: 1.21% | inhibition [20]: 9.22%
